# Screening results (PubChem BioAssay)
# In the library only some 3.7% were active in any assay of this set; here they are far more common.
# UGM FP inh = Mtb UDP-galactopyranose mutase inhibition; hit rate 0.06% among 320,000; inhibition, % at 10 µM; P9WIQ1; purified UGM, fluorescence polarization probe displacement; in the data active means inhibition above about 10%, passing the limit was not always enough
# Target sequence (P9WIQ1 whole entry, looked up): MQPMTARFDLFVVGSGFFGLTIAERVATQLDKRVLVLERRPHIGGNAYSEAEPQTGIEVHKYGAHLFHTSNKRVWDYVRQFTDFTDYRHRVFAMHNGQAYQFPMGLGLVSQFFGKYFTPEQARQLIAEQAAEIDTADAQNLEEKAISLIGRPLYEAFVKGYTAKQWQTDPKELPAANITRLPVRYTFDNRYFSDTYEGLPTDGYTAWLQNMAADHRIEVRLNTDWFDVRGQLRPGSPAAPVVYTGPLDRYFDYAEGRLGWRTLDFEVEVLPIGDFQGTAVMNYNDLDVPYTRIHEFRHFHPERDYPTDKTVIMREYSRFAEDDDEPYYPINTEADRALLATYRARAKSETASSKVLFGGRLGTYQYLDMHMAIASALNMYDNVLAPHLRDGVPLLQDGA
# Mtb FBA inh = inhibits M. tuberculosis FBA enzyme. P9WQA3. purified M. tuberculosis FBA, fluorescence read-out. inhibition, % at 1 µM. hit rate 2.3% among 360,000. AID 588726; in the data active means inhibition above about 27%;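 further: 0% = vehicle and 100% = reference inhibitor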
# Rv3671c inh = Rv3671c (M. tuberculosis) protease inhibition; P9WHR9; inhibition, % at 5.96 µM; hit rate 0.048% among 320,000; AID 2606; in the data active means inhibition above about 38%;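 further: extracellular domain of Rv3671c used as enzyme; 0% = enzyme with DMSO and 100% = no enzyme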
# FadD28 binding = blocks FadD28 binding to the bisubstrate probe. hit rate 0.22% among 360,000. inhibition, % at 12.5 µM. fluorescence polarization; in the data active means inhibition above about 8.5%, passing the limit was not always enough
# GDH-TPI counter = inhibits GDH-TPI coupling enzymes, artifact for Mtb FBA screen | GDH-TPI coupled enzyme counterscreen, NADH absorbance | inhibition, % at 4.8 µM | hit rate 1.2% among 360,000; in the data active means inhibition above about 30%;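 further: 0% = DMSO wells and 100% = wells lacking the enzyme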
# Mtb bLac sens = beta-lactam sensitization of Mtb H37Rv. M. tuberculosis H37Rv growth with meropenem, percent inhibition. inhibition, % at 25 µM. hit rate 0.27% among 330,000; call rule not given here;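 further: growth measured after seven days incubation then overnight dye step; 0% = bacteria only wells and 100% = bacteria with antibiotic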
# * hit, by the source's call; ? = inconclusive; / = no result shown; + = active, no number.
SMILES,UGM FP inh,Mtb FBA inh,Rv3671c inh,FadD28 binding,GDH-TPI counter,Mtb bLac sens
O=C(O)c1ccccc1Nc1ccccc1,1,2,1,2,9,-1
Cc1ccc(C)n1-c1ccc(C(=O)NCc2cccnc2)cc1,-2,31*,4,-1,3,0
Cc1ccc(C2=NC(=O)/C(=C/c3cc(O)c(O)c(Br)c3)S2)cc1,/,-1,/,8.2*,9,/
c1ccc(C2=NN(c3ccccc3)C(c3ccco3)C2)cc1 (configuration not stated),3,126*,4,-1,8,-2
COc1ccc(-c2c(-c3cc(OC)cc(OC)c3)n(C)c3ccc(Br)cc23)cc1,1,10,12,-3,9,-5
COc1ccc(C2NC(=O)NC(C)=C2[N+](=O)[O-])cc1OC (configuration not stated),2,0,8,0,37*,-5
CC(C)(C)c1csc(NC(=O)c2ccc(Br)o2)n1,-2,0,4,-4,19,1
COc1ccc(/C=N/NC(=O)c2ccc(COc3ccccc3Cl)o2)cc1,3,1,-5,-2,25,-8
O=C(Nc1ccccc1)c1cc(C2CCCCN2S(=O)(=O)c2ccccc2)on1 (configuration not stated),/,2,/,-2,-10,/
COCCCN1CN(S(=O)(=O)c2ccc(Cl)cc2)c2nc3ccccc3nc21,1,15,-5,?,27,-12
CSc1nc(SCC(=O)NCc2ccco2)c2c3c(sc2n1)COC(C)(C)C3,2,18,-9,-1,36*,?
O=C(NCc1ccco1)c1ccc(S(=O)(=O)N2CCOCC2)cc1,-2,2,0,-3,1,2
COc1cccc(NC(=O)C2(C)CCN2Cc2ccccc2OC(F)F)c1 (configuration not stated),/,1,/,-5,1,/
Nc1ccccc1C(=O)N=Nc1[nH]c(N)c2ccccc12,0,4,-1,-1,18,-1
O=C(CN1CCN(C/C=C/c2ccccc2)CC1)Nc1cc([N+](=O)[O-])ccc1Cl,0,0,-4,-1,8,5
COc1cc(C(=O)NNC(=S)NC(=O)/C=C/c2ccccc2)cc(OC)c1OC,1,2,10,-2,43*,-5
Cn1c(CCc2ccc(N)cc2)nc2ccccc21,-2,0,3,-3,-2,6
OCC[C@@H]1C[C@H](O)[C@@H](O)[C@@]2(OCCCc3cc(Cl)ccc32)O1,/,-3,/,-1,/,/
Cc1ccc(-c2nc3cc(NC(=O)C(C)C)ccc3o2)cc1,1,181*,-2,-3,-2,48
C/C(=N/NC(=O)c1ccco1)c1ccc(Br)s1,0,-1,/,/,43*,3
CC(C)C(=O)Nc1ccc(-c2nc3cccnc3o2)cc1,-1,+,5,-2,35*,5
COc1ccc(C(=O)NCCCC2CCCC2)cc1OC1CCN(C(C)C)CC1,/,-1,/,-4,7,/
CCCN(CC(=O)Nc1ccccc1C)C(=O)/C=C/c1ccc(OCC)c(OC)c1,-1,13,-1,-2,34*,-2
O=C(CNc1ccc(Br)cc1)Nc1ccc(S(=O)(=O)N2CCCCC2)cc1,/,-2,/,-4,3,/
CCN(/N=C/C=C/c1ccccc1)c1cc(=O)n(C)c(=O)[nH]1,0,-2,-11,-1,70*,7
SMILES,UGM FP inh,Mtb FBA inh,Rv3671c inh,FadD28 binding,GDH-TPI counter,Mtb bLac sens
Cc1cccc2nc(-c3ccco3)c(Nc3ccccc3)n12,1,121*,4,-2,13,2
COc1ccc(C#Cc2c(-c3ccccc3)n(-c3ccccc3)c3ccc(CO)cc23)cc1,-1,113*,2,-1,33*,2
COc1ccc(CN2C(=O)C(CC(=O)NCCCN(C)C)CC(C(=O)N(C)C)=C2C)cc1 (configuration not stated),/,-1,/,1,8,/
COc1cc2cc(C(N)=O)c(N)nc2cc1OC,4,+,1,?,-2,-1
O=C(Cc1ccccc1)NNc1c2ccccc2nc2ccccc12,-2,25,-1,1,9,3
CCCOc1ccc(F)cc1-c1cc(C(=O)Nc2ccc(C(C)C)cc2)[nH]n1,/,-1,/,-1,12,/
COc1ccc(S(=O)(=O)N2CCC3(CC2)OCCN3S(=O)(=O)c2cccs2)cc1,-1,-2,9,-4,-3,-15
O=C(CN1C(=O)c2ccccc2C1=O)NCC(=O)Nc1ccccc1,/,0,/,-1,1,/
COc1ccccc1C1/C(=C(/O)c2ccccc2)C(=O)C(=O)N1CC(C)O (configuration not stated),-1,5,-5,10*,12,5
COC(=O)c1cc2c(s1)-c1cc(F)ccc1OC2,-2,62*,-3,0,31*,-1
